Counter-ions that a name gives are not always drawn. ± gives the standard deviation of the averaged measurements.
System: Klebsiella pneumoniae KPC-119
Experiment: percent growth inhibition of drug + antibiotic vs DMSO control; higher = more growth inhibition
Conditions: antibiotic (0.125x MIC): colistin; 7 µM

Row | Compound | percent growth inhibition
1 | CCCCCCCCNC(C)C(O)c1ccc(SC(C)C)cc1 (configuration not stated) [Suloctidil] | 3.9 ± 5.4%
2 | CCn1cc(C(=O)O)c(=O)c2cc(F)c(N3CCNCC3)nc21 [Enoxacin] | 13.6 ± 6.1%
3 | CC(C)(C)CC(C)(C)c1ccc(OCCOCC[N+](C)(C)Cc2ccccc2)cc1 [Benzethonium chloride] | 4.69 ± 10%
4 | CCCCC(CC)CNC(=N)NC(=N)NCCCCCCNC(=N)NC(=N)NCC(CC)CCCC (configuration not stated) [Alexidine dihydrochloride] | 98.02 ± 0.96%
5 | COC(=O)N/N=C/c1c[n+]([O-])c2ccccc2[n+]1[O-] [Carbadox] | 34.1 ± 0.81%
6 | CN(C)CCCN1c2ccccc2Sc2ccc(Cl)cc21 [Chlorpromazine hydrochloride] | 41.9 ± 12%
7 | NCC[C@H](O)C(=O)N[C@@H]1C[C@H](N)[C@@H](O[C@H]2O[C@H](CN)[C@@H](O)[C@H](O)[C@H]2O)[C@H](O)[C@H]1O[C@H]1O[C@H](CO)[C@@H](O)[C@H](N)[C@H]1O [Amikacin hydrate] | 38.9 ± 2.6%
8 | CC1COc2c(N3CCN(C)CC3)c(F)cc3c(=O)c(C(=O)O)cn1c23 (configuration not stated) [Ofloxacin] | 98.02 ± 0.8%
9 | CC(=O)OCC(=O)[C@@]1(O)CC[C@H]2[C@@H]3CCC4=CC(=O)CC[C@]4(C)[C@@]3(F)[C@@H](O)C[C@@]21C [Fludrocortisone acetate] | 58.4 ± 10%
10 | C[C@H]1c2cccc(O)c2C(=O)C2=C(O)[C@]3(O)C(=O)C(C(N)=O)=C(O)[C@@H](N(C)C)[C@@H]3[C@@H](O)[C@@H]21 [Doxycycline hydrochloride] | 42.8 ± 2.2%
11 | C=CC1=C(C(=O)O)N2C(=O)[C@@H](NC(=O)/C(=N\OCC(=O)O)c3csc(N)n3)[C@H]2SC1 [Cefixime] | 9.79 ± 12%

Same assay, conditions: antibiotic (0.125x MIC): colistin; 20 µM

Row | Compound | percent growth inhibition
12 | CCCCCCCCNC(C)C(O)c1ccc(SC(C)C)cc1 (configuration not stated) [Suloctidil] | 94.63 ± 0.84%
13 | CCn1cc(C(=O)O)c(=O)c2cc(F)c(N3CCNCC3)nc21 [Enoxacin] | 97.72 ± 0.24%
14 | CC(C)(C)CC(C)(C)c1ccc(OCCOCC[N+](C)(C)Cc2ccccc2)cc1 [Benzethonium chloride] | 97.15 ± 0.41%
15 | CCCCC(CC)CNC(=N)NC(=N)NCCCCCCNC(=N)NC(=N)NCC(CC)CCCC (configuration not stated) [Alexidine dihydrochloride] | 94.8 ± 1.6%
16 | COC(=O)N/N=C/c1c[n+]([O-])c2ccccc2[n+]1[O-] [Carbadox] | 87.5 ± 11%
17 | CN(C)CCCN1c2ccccc2Sc2ccc(Cl)cc21 [Chlorpromazine hydrochloride] | 2.49 ± 2.4%
18 | NCC[C@H](O)C(=O)N[C@@H]1C[C@H](N)[C@@H](O[C@H]2O[C@H](CN)[C@@H](O)[C@H](O)[C@H]2O)[C@H](O)[C@H]1O[C@H]1O[C@H](CO)[C@@H](O)[C@H](N)[C@H]1O [Amikacin hydrate] | 92.29 ± 0.57%
19 | CC1COc2c(N3CCN(C)CC3)c(F)cc3c(=O)c(C(=O)O)cn1c23 (configuration not stated) [Ofloxacin] | 97.8 ± 1.4%
20 | CC(=O)OCC(=O)[C@@]1(O)CC[C@H]2[C@@H]3CCC4=CC(=O)CC[C@]4(C)[C@@]3(F)[C@@H](O)C[C@@]21C [Fludrocortisone acetate] | -6.61 ± 5%
21 | C[C@H]1c2cccc(O)c2C(=O)C2=C(O)[C@]3(O)C(=O)C(C(N)=O)=C(O)[C@@H](N(C)C)[C@@H]3[C@@H](O)[C@@H]21 [Doxycycline hydrochloride] | 91.4 ± 2.1%
22 | C=CC1=C(C(=O)O)N2C(=O)[C@@H](NC(=O)/C(=N\OCC(=O)O)c3csc(N)n3)[C@H]2SC1 [Cefixime] | 97.8 ± 1.9%

Source: the supplement of paper PMC6658780
